# Screening data as filed in PubChem.
# PNC assembly inh: inhibitors of perinucleolar compartment assembly; PC3M PTB-GFP, PNC prevalence imaging, 16 h; active compounds read low; activity change (PNC), negative = inhibition, % at 10 µM; 3.1% of 140,000 active; AID 2417;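 active = readout at or below -70, meaning at least 70% loss of cells showing the perinucleolar compartment, a nuclear body marking cancer cells; inconclusive = readout between -30 and a set limit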;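 also: plate controls were DMSO wells for no effect and camptothecin positive control wells for full effect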
#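 Compounds are pinned in duplicate onto adhered PC3M cells stably expressing GFP-tagged PTB and incubated 16 h at 37 C. Cells are then fixed, nuclei stained with Hoechst, and PNC-positive cells counted.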
# ALOX12 inhib: 12-hLO (ALOX12) enzyme inhibition. 0.12% of 150,000 active. Potency, µM (doses to about 57.1 µM), inactives show at the highest dose activity change, negative = inhibition, actives largely listed as inhibitors. purified 12-hLO, xylenol orange hydroperoxide absorbance. P18054; active = well fitted inhibition curve with a large enough effect; inconclusive = small, poorly fitted or top-dose-only effect; also: potency is read from the fitted curve at half-maximal effect; nearly all actives have a fitted effect of over 55% in size
# Target sequence (P18054 whole entry, looked up): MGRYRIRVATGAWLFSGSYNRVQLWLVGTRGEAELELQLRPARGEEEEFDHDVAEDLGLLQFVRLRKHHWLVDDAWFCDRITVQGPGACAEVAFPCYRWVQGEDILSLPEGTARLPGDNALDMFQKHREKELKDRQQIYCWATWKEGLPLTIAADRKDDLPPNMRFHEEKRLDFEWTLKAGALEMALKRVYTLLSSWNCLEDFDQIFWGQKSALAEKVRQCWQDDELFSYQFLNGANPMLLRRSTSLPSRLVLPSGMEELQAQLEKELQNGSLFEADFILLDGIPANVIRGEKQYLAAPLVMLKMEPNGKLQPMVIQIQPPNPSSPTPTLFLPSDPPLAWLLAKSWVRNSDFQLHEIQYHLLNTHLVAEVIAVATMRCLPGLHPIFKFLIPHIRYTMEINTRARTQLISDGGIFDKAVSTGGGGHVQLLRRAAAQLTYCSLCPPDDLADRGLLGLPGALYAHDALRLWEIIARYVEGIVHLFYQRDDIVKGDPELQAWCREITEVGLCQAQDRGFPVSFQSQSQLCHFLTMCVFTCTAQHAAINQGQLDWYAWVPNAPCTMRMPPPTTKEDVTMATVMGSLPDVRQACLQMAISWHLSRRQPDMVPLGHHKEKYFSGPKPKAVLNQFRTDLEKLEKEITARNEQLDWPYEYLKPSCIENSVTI
#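 Lipoxygenase turnover measured by absorbance at 573 and 405 nm after Fe-XO development. Human 12hLO 150 nM, arachidonate 40 uM, pH 7.0 Hepes buffer with detergent; 15 min compound preincubation, 30 min reaction.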
# LMNA splice mod: modulators of lamin A splicing; HeLa LMNA splicing GFP/RFP minigene ratio, 48 h; Potency, µM (highest dose often 46.1 µM), for inactives: at the top dose ratio change, negative = inhibition, usual class: inhibitors; 0.01% of 200,000 active; AID 1487; active = well fitted inhibition curve with a large enough effect in the signal ratio, with a control signal flat, not every such curve was filed as active; inconclusive = small, poorly fitted or top-dose-only effect, or effect the other way, or a change in a side signal; the % refers to the signal ratio; also: potency is read from the fitted curve at half-maximal effect
#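 Read-out is the ratio of GFP to DsRed2 object intensity, acquired by 488 nm laser-scanning cytometry on HeLa lamin A-EGFP minigene reporter cells. Compound incubation 48 hrs at 37 °C in Opti-MEM with 2% FBS; DMSO 0.5% final.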
# HPGD block: blocks human HPGD enzyme activity; P15428; purified HPGD, NADH fluorescence kinetic, PGE2 substrate; Potency, µM, without a hit: at the top dose activity change, negative = inhibition, most hits filed as inhibitors; 4.3% of 150,000 active; AID 894; also: potency is read from the fitted curve at half-maximal effect
#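 20 nM HPGD preincubated 15 min at room temperature with compound in 50 mM Tris-HCl pH 8, 0.01% Tween 20. Started with 1 mM NAD+ and 30 uM prostaglandin E2; NADH fluorescence (360/450 nm) read 5 times over 30-s intervals, last minus first.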
# ALDH1A1 inh: ALDH1A1 (human) enzyme inhibition; P00352; Purified ALDH1A1, NADH fluorescence, propionaldehyde substrate; Potency, µM (titrated, usually from 75.3 µM), without a hit: top-dose activity, negative = inhibition, hits mostly inhibitors; 7.3% of 220,000 active; AID 1030;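 also: potency is read from the fitted curve at half-maximal effect; plate controls were no enzyme wells and a reference inhibitor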
# * hit, by the source's call; ? = inconclusive; nt = no result given; [ ] = another dose, or the depositor's remark. Sampled rows, rich in hits. Any-hit rate of the full collection: about 10%. Unless noted, calls follow the shape of the dose curve; as a rule, active = well fitted inhibition curve with a large enough effect (not every such curve was filed as active); inconclusive = small, poorly fitted or top-dose-only effect, or another doubt; inactive = no such curve, though single readings can be large or run the other way. Unless noted, % is scaled to controls: 0 for no effect and ±100 for the full control effect.
SMILES,PNC assembly inh,ALOX12 inhib,LMNA splice mod,HPGD block,ALDH1A1 inh
CC(=O)C1=C(C)NC(SCC(=O)c2cc(Cl)ccc2Cl)=C(C#N)C1c1ccco1 (stereo unspecified),-19.7,-29.1%,?,28.2µM*,25.1µM*
O=c1c(-c2ccccc2)coc2cc(O)cc(O)c12,nt,11.2µM*,nt,6.31µM*,11.2µM*
N#Cc1ccccc1Sc1ccccc1C(=O)OCC(=O)NC12CC3CC(CC(C3)C1)C2,-4.9,-4.0%,13.4%,12.6µM*,-4.6%
O=[N+]([O-])c1ccc(N2CCN(Cc3ccccc3)CC2)nc1,nt,nt,4.9%[9.22 µM],nt,20µM*
O=C(Nc1ccc(C(=O)N2CCCCC2)cc1)C1CCCCC1,55.9,-5.5%,-0.1%,2µM*,?
CCCn1c(SCC(=O)c2ccc3c(c2)OCCO3)nnc1-c1ccco1,21.0,-2.9%,16.3%,-3.1%,-5.9%
O=C(CN1CCSCC1)N1CCc2[nH]c3ccc(Br)cc3c2C1,?,-3.2%,0.4%,-5.5%,15µM*
COc1cc(/C=C/C(=O)OCC(=O)NC(=O)NC(C)C)ccc1OCC#N,-85.1*,2.6%,5.2%,?,?
Cc1ccc(OC(=O)Nc2ccccc2)cc1,nt,nt,7.1%[46 µM],nt,-0.4%
Cc1ccc(C(=O)NCC(=O)N/N=C/c2cccs2)cc1[N+](=O)[O-],nt,nt,nt,nt,11.6%
CCSc1ccccc1C(=O)N1CCN(c2ccc([N+](=O)[O-])cc2)CC1,nt,nt,?,nt,14.1µM*
Cc1c(C(=O)NCCSCc2cccc(C(F)(F)F)c2)cnn1-c1ccc(F)cc1,nt,nt,nt,nt,-9.3%
CSc1ccc(CNC(=O)c2cc3cc(S(=O)(=O)N4CCCCC4)ccc3n2C)cc1,nt,nt,-9.1%[46 µM],nt,nt
CCN(CC(=O)Nc1c(F)cccc1F)C(=O)CCc1ccc(OC)cc1,nt,nt,nt,nt,14.1µM*
Clc1ccc2c(NC3CCC(N4CCCCC4)CC3)ccnc2c1 (stereo unspecified),nt,4.6%[11.4 µM],nt,-10.1%,-4.8%[13.5 µM]
CC(=O)c1cccc(NC(=O)CCS(=O)(=O)c2cccc3nsnc23)c1,?,-3.7%,10.4%,28.2µM*,22.4µM*
CCN(Cc1ccccc1)c1ccc(/C=N/NS(=O)(=O)c2cccc([N+](=O)[O-])c2)cc1,-24.3,-7.1%,?,-19.4%,6.31µM*
CC(=O)OC1CCC2(C)C3CCC4(C)C(CC5CCCCC54C(C)=O)C3CC(=O)[C@@]2(O)C1 (stereo partly specified),nt,0.5%,nt,-9.1%,-6.1%
COc1ccc(-c2cn3nc(N4CCC(C(=O)Nc5cccc(Cl)c5)CC4)sc3n2)cc1,nt,nt,8.8%[46 µM],nt,nt
S=C(Nc1ccccc1)Nc1ccc(Cl)cc1Cl,?,14.5%,-6.5%,-27.2%,7.94µM*
Cc1cc(C)n(C(CC(=O)N2CCc3ccccc3C2)C(=O)O)n1 (stereo unspecified),-126.5*,-2.0%,-0.5%,1.0%,5.5%
CC(=O)c1cccc(NC(=O)C2CCCN(c3nnc(-n4cccc4)s3)C2)c1 (stereo unspecified),nt,nt,-13.1%[46 µM],nt,nt
Cc1cccc(CNc2nc(-c3ccc(C(=O)N(C)C)cc3)nc3ccccc23)c1,nt,-1.3%,?,25.1µM*,-7.6%
COc1ccc2nc(C)cc(SCC(=O)N/N=C/c3c(OC)ccc4ccccc34)c2c1,?,-3.3%,-17.7%,?,?
COc1ccccc1-n1cnnc1SCC(=O)N1CC(=O)Nc2ccccc21,?,-1.8%,-5.8%,-4.6%,4.47µM*
SMILES,PNC assembly inh,ALOX12 inhib,LMNA splice mod,HPGD block,ALDH1A1 inh
COC(=O)C1=NNC2C(=O)N(c3ccc(C)cc3)C(=O)C12 (stereo unspecified),nt,nt,-6.9%[46 µM],nt,1.9%
COc1ccc(Oc2ncc3ncc(=O)n(CCc4ccccc4)c3n2)cc1,nt,1.2%,nt,-4.4%,0.891µM*
CCCc1cc(C(=O)Nc2sc(C)c(CC)c2C#N)no1,8.5,-3.4%,?,-26.2%,28.2µM*
Cc1ccc(-n2ncc3c(NCCCN4CCOCC4)ncnc32)cc1C,nt,nt,-4.8%[46 µM],nt,nt
CC1CCc2c(sc(/N=C/N(C)C)c2C#N)C1 (stereo unspecified),nt,nt,-13.4%[46 µM],nt,?
Cc1ccc(S(=O)(=O)N(CC(=O)N2CCC(C)CC2)c2cccc(C)c2)cc1,61.7,-1.2%,11.0%,-8.7%,11.2µM*
NC(C(=O)O)(c1ccc(P(=O)(O)O)cc1)C1CC1 (stereo unspecified),nt,nt,nt,nt,7.0%
Cc1cc(NC(=O)CN2CCCC(C)C2)no1 (stereo unspecified),nt,nt,nt,nt,5.5%
CCOC(=O)C1CCCN(CC(O)COc2cccc(C)c2)C1 (stereo unspecified),-13.4,0.8%,2.0%,25.1µM*,7.1%
O=C(CCC1CCCC1)Nc1ccccc1-c1ccccc1,18.5,-2.7%,-9.5%,-8.1%,20µM*
Cc1c(Nc2cc(N3CCCCCC3)c3nonc3c2[N+](=O)[O-])c(=O)n(-c2ccccc2)n1C,?,-1.8%,-5.2%,11.2µM*,5.1%
Cc1cc(NC(=O)CSc2nc3ccccc3c(=O)n2C2CCCC2)no1,-82.8*,-0.6%,12.7%,-0.8%,5.1%
Cn1c(C(=O)N2CCCC(C(=O)NCc3cccs3)C2)cc2sccc21 (stereo unspecified),-29.0,8.3%,-13.1%,-25.4%,?
O/N=C1\CCCC\C1=C/c1ccccc1,?,-3.6%,?,4.47µM*,-2.4%
C=C1C[C@@]23C[C@@]1(O)CCC2[C@@]12C=CC(O)[C@](C)(C(=O)O1)C2C3C(=O)O (stereo partly specified),nt,0.1%,-6.8%,-5.1%,4.3%
Clc1cccc(CSc2nnc(C3CCNCC3)o2)c1,nt,nt,-5.1%[46 µM],nt,nt
CC1CCC(C(=O)O)NC1c1ccc(C#CCN(C)C)cc1 (stereo unspecified),nt,nt,nt,nt,23.2%[13.5 µM]
O=C(O)c1cccc(-n2nnnc2SCc2ccccn2)c1,?,6.9%,-1.1%,?,-12.1%
OC(Cn1nnc2ccccc21)Cn1c(C(F)(F)F)nc2ccccc21 (stereo unspecified),?,1.7%,5.0%,-7.5%,?
Cc1cc(NC(=S)NC(=O)c2ccccc2)ccc1-c1cc2ccccc2oc1=O,-15.3,1.5%,-7.8%,-4.5%,8.91µM*
CN(C)CC(=O)N1CCc2ccccc2C1,nt,nt,nt,nt,-4.6%
Nc1ncnc2nc(N3CCN(CCO)CC3)[nH]c12,nt,-0.4%[11.4 µM],nt,-2.7%,2.4%[13.5 µM]
